# Experimental data reported in the supplement of paper PMC3334620.
# The full ranking holds about 33,000 sequences; the median of “E-score (-0.5 to 0.5)” is about -0.017, and the highest 2% start at about 0.3. For the sample, the highest values were picked, then their nearest neighbours and some sequences at random.
# Target: T1, Sut1 (UniProt P53032)
# T1 sequence: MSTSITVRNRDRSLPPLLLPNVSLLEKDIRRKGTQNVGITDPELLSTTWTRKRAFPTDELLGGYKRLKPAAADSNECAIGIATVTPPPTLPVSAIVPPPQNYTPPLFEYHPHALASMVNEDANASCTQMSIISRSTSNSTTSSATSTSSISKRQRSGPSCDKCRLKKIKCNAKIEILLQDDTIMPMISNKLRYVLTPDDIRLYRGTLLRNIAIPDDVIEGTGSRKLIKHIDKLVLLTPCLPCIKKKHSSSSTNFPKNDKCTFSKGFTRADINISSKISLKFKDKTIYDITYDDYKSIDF
# Assay: PBM E-score (8-mer binding enrichment) (E-score (-0.5 to 0.5)); higher = stronger / more preferred TF binding
# Conditions: protein concentration: 200 nM; construct: GST-full length
# Summary of the method: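 PURExpress in vitro transcription/translation supplied GST-tagged yeast transcription factors, either full-length or DNA-binding domain. Applied at about 100-200 nM to universal all-10-mer Agilent arrays double-stranded by primer extension, the bound protein was detected with fluorescent anti-GST. E-scores, modified Wilcoxon-Mann-Whitney statistics, were given by the Universal PBM Analysis Suite to ungapped eight-base words pooled with their reverse complements after masliner normalisation.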
row,Sequence,PBM E-score
1,ATACCGGA,0.326
2,AAAACTCT,0.0523
3,AGGACTCC,0.129
4,CAGGCCTG,0.0399
5,CCCGGGAA,-0.03
6,GCGTTACC,-0.158
7,CAATTCCG,0.305
8,AGCGGACG,-0.118
9,ACCTTTGG,-0.287
10,TAACTCCA,0.143
11,GTCCCAAC,-0.138
12,TAATTAGA,0.218
13,ATATATAG,0.329
14,TATCGGAA,0.26
15,CGGAGCCC,0.183
16,GTTTAACA,-0.00835
17,CGCGACAC,0.0583
18,CGGAGAGC,0.109
19,AACGGATA,0.285
20,GATAAACA,0.203
21,ATGTAGTC,0.18
22,ATAAATTA,0.326
23,ATCCGAAC,0.213
24,ACCCCGGG,0.347
25,AAATATTA,0.227
26,AAATCGGG,0.0832

row,Sequence,PBM E-score
1,CGGAATTA,0.349
2,CAACCGGA,0.338
3,ATTGAAAA,0.213
4,AGCCCGGA,0.341
5,ATAAAGAT,0.328
6,AACCCGGA,0.333
7,AATTGTCT,-0.0132
8,AATATAGC,0.0924
9,GGTTAACA,0.0261
10,AAAGTTTA,0.203
11,CATCTTCG,-0.0746
12,CGGAGCCG,0.338
13,CTTAAAGC,-0.0652
14,AATCCGAG,0.0276
15,GATAATAA,0.234
16,CACTTTGC,0.0519
17,CTATAACC,-0.00144
18,CACTTTAA,0.157
19,GAGAAGGC,-0.0615
20,GCGAGAAA,0.0168
21,CAGGTCCG,0.438
22,CACAAACG,0.127
23,TCAAAGGA,-0.0285
24,CGCGAACG,-0.0292
25,CCACACGG,-0.0635
26,ATATACTA,0.305

row,Sequence,PBM E-score
1,ATGATAAA,0.233
2,AGATATAG,0.18
3,GTTTAAAC,0.31
4,CGGAGCTA,0.385
5,ACCTCGGA,0.404
6,CTCAGGAG,-0.179
7,TTATTAAA,0.273
8,ACAAATAC,0.205
9,ATCCTCAT,-0.0846
10,CCCGGAAA,0.234
11,GGAGTAAC,0.258
12,ACTGTGAC,-0.142
13,ATTTCGAA,0.313
14,CTATTAAA,0.0826
15,GGCGATGA,-0.143
16,CTGCGGAC,0.165
17,CATCGGCG,-0.137
18,CGAACTCA,-0.0187
19,TAATCGAA,0.0525
20,CCCGAGGA,-0.118
21,AAGTTATA,0.186
22,CTTTCGGA,0.395
23,ACCCCGAC,0.273
24,CATTGATA,0.139
25,AGCTATCA,-0.0476
26,TCCGAGCA,0.307

row,Sequence,PBM E-score
1,ACGGAGCC,0.219
2,ATAGTCCC,-0.206
3,ATACTGGA,0.122
4,CTGAGCGA,-0.162
5,CAGCTCCC,-0.181
6,GGTGTAGA,-0.149
7,CGTCGGAC,0.247
8,AAAACTCG,0.199
9,AGGCTCCA,-0.178
10,GGCTAATA,0.17
11,CTGGAAAC,-0.0136
12,AGGAGTAA,0.0575
13,CGGACAAC,0.309
14,ATTCCGTA,0.296
15,CAGTGGTC,-0.165
16,GTGACGAA,-0.0161
17,CCAAGGAG,-0.0556
18,GCATACAA,0.0888
19,ATTCCGAA,0.378
20,AACAGAAT,0.0169
21,GTCTCGAA,-0.159
22,AATGTATA,0.298
23,ATACCGGC,-0.0331
24,CAGGCCTA,-0.108
25,AATTGACC,0.0635
26,CAGCTCCG,0.461

row,Sequence,PBM E-score
1,AGTCCAGA,0.0785
2,ATTTTGCG,0.193
3,AATTGGAT,0.131
4,AATTGTAC,0.146
5,ACAGACAA,0.294
6,CTCGGATA,0.126
7,CACCGGCG,0.117
8,AATTTATA,0.276
9,CCCAACGC,-0.103
10,CTCGGAAA,0.19
11,GATTCCCA,-0.188
12,ACAACAGT,0.0455
13,ACTATATC,0.209
14,GGAAATTA,0.286
15,ACATCTAT,0.17
16,ACTGGACT,-0.107
17,GAGTCCGC,0.282
18,GCTTCCGA,0.303
19,CACAGCAC,-0.205
20,GCTCCCTA,-0.123
21,AATAAGGG,-0.0871
22,GGCAGCAA,-0.129
23,CGTCTTGA,0.0919
24,ACAAATAT,0.339
25,ATGGGAAA,0.0371
26,CACCGAAA,0.137

row,Sequence,PBM E-score
1,AGTTTAAA,0.335
2,AATCGGAC,0.338
3,AGTCAAAC,-0.135
4,AAAACAAG,0.0776
5,CACCGGGA,-0.0737
6,ACAGAACG,-0.0202
7,ATTGTCCG,0.359
8,GATTGAAC,0.00278
9,TGGATAAA,0.263
10,CATAATTC,0.0494
11,GAAACTTC,0.0956
12,CGTCAAGA,-0.239
13,GAATTATC,0.0676
14,GTCACCAA,-0.0973
15,ATCTCGGC,0.13
16,AAATATAA,0.273
17,ACTAAAAG,0.214
18,TAGTCCAA,-0.01
19,TACAATGA,0.153
20,AAATATCA,0.161
21,ACCCTTAC,-0.129
22,TTATATAA,0.358
23,CAGTCCGC,0.196
24,CGATTTCA,0.0969
25,CGACTTGA,0.06
26,CGCCGCGA,0.0357

row,Sequence,PBM E-score
1,ATAGGTCA,0.0286
2,CGGACATA,0.433
3,GTTATAAA,0.303
4,CGGAAAGC,0.275
5,GAATGATA,0.259
6,GAAACTCC,0.345
7,AGACCAAA,0.026
8,AATTTACC,0.143
9,GAGACGAA,-0.0447
10,GTTATAAC,-0.0927
11,TCACCCCA,-0.0213
12,TCTCCAAA,-0.0978
13,CGGAGCAA,0.311
14,GATAAAAA,0.263
15,GAAACTAC,0.145
16,GGATAGCC,0.0369
17,GCCGAGCA,-0.305
18,ACCCGGAC,0.323
19,ACTCGTCG,-0.174
20,CAGAAATC,0.0914
21,GCATCAAA,0.14
